USP30 block: inhibitors of human USP30 deubiquitinase | 47,000 compounds, 5.3% hits | inhibition, % at 25 µM | purified USP30, Ub-rhodamine cleavage fluorescence
USP28 inh: inhibitors of human USP28 deubiquitinase; Q96RU2; purified USP28, Ub-rhodamine cleavage fluorescence, 30 min; inhibition, % at 25 µM; 47,000 compounds, 3% hits; AID 1645857
Target sequence (Q96RU2 whole entry, looked up): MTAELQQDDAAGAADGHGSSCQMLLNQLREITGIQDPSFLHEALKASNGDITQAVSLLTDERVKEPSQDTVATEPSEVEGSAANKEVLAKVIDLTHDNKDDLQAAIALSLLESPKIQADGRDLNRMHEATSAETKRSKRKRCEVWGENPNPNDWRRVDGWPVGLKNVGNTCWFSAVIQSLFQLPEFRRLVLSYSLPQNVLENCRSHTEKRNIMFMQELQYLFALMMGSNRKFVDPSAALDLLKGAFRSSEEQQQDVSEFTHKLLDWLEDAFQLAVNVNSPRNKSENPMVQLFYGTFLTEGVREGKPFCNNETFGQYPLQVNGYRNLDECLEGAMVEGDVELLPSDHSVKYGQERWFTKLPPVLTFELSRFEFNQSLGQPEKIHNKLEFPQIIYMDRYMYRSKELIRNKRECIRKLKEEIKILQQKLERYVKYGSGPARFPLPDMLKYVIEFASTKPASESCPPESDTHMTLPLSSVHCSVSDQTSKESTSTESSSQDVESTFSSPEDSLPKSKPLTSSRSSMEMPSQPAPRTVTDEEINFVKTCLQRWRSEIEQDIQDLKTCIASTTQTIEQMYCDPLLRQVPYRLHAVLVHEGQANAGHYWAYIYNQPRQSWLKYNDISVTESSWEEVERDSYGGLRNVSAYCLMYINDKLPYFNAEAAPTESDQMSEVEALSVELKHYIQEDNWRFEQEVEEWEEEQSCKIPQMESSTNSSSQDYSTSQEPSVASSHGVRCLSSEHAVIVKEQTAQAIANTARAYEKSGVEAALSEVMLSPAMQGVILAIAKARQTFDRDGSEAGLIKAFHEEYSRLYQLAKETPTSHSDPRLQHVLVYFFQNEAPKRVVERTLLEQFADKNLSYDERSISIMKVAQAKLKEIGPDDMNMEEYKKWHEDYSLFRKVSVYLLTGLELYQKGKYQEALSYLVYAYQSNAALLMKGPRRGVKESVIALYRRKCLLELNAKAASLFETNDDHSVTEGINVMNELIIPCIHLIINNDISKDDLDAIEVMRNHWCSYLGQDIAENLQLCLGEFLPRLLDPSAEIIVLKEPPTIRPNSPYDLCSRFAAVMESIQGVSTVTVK
* marks the source's active call; other numbers are inactive results. A selection: hits, their analogues and other compounds. The true share with any hit is near 7%. No stated cut-off is given here; in the data, active means inhibition above about 30%; inactive means the rest.

`CC(C)CCN1Cc2c(C(=O)NCc3ccccc3)ncn2-c2ccccc2S1(=O)=O` gave USP30 block 41.9* and USP28 inh 23.4.
`COC(=O)c1cc(NC(=O)Nc2cccc(Cl)c2)cc(C(=O)OC)c1` gave USP30 block 28.2 and USP28 inh 3.8.
Screening COc1ccc(OC)c(NC(=O)CNC(c2ccccc2)c2ccccc2)c1 returned USP30 block 33.2* and USP28 inh 17.5.
Screening COc1ccc2c(CNCCC3=CCCCC3)c(C(=O)O)n(Cc3ccccc3F)c2c1 returned USP30 block 39.6* and USP28 inh 23.2.
N#Cc1cnn2c1ncc1c(/C=C/Nc3ccc(C(F)(F)F)cc3)nccc12 was read as USP30 block -427.3 and USP28 inh -133.8.
O=C(COC(=O)c1ccc(CN2CCCC2=O)cc1)c1ccc2c(c1)OCCO2 was read as USP30 block -24.6 and USP28 inh 89.7*.
`COc1ccc(CCN(C(=O)c2ccco2)C(C(=O)NC2CCCC2)c2ccc(Cl)cc2)cc1OC` (stereo not given) gave USP30 block -6.5 and USP28 inh -7.0.
Screening Cc1ccc(NC(=O)c2nnn(-c3cccc(F)c3)c2C)cc1 returned USP30 block 42.7* and USP28 inh 9.5.
Brc1c(N2CCOCC2)ncnc1N1CCOCC1 was read as USP30 block -0.3 and USP28 inh -8.6.
Screening CC(C)(C)c1cnc(CN2CCCC(N3CCNC3=O)C2)o1 (stereo not given) returned USP30 block -10.2 and USP28 inh 0.4.
Screening COc1cccc(NC(=O)CN2CCC3(CC2)CN(C(C)=O)Cc2cc(C)ccc2O3)c1 returned USP30 block -50.8 and USP28 inh -26.2.
Screening COc1cccc(Cn2nc3n(C(C)C)c(=O)c4ccc(C(=O)NC(C)C)cc4n3c2=O)c1 returned USP30 block 14.5 and USP28 inh 10.5.
Screening O=C(COC(=O)c1ccc2ncsc2c1)c1ccc2c(c1)OCCO2 returned USP30 block -41.5 and USP28 inh 30.9*.
For Cc1cccc(CNC(=O)C2CCN(C(=O)c3cc(-c4ccccn4)n[nH]3)CC2)c1 the results were USP30 block 2.8 and USP28 inh -3.6.
For O=c1ccn(-c2ccccc2)nc1-c1nc(-c2ccc(Br)cc2)no1 the results were USP30 block 21.2 and USP28 inh 12.8.
`CCNC(=O)Nc1ccc(OCC(=O)N2CCC3(CC2)OCCO3)nc1` gave USP30 block -48.3 and USP28 inh -15.6.
Cc1ccc(NC(=O)N2CCN(C3=CC4=NC(C)CN4C=N3)CC2)c(C)c1 (stereo not given) was read as USP30 block 33.9* and USP28 inh 15.0.
COC(=O)c1cn(CC(=O)N2CCCc3ccccc32)c2ccccc12 was read as USP30 block 17.4 and USP28 inh 11.9.
Cn1c2ccccc2c(=O)c2c(=O)n(Cc3ccccc3)c(-c3ccco3)nc21 was read as USP30 block -21.2 and USP28 inh 43.8*.
O=C(C1CCCN(S(=O)(=O)N2CCCCC2)C1)N1CCN(c2ccccc2)CC1 (stereo not given) was read as USP30 block -15.4 and USP28 inh -13.2.
Screening Cn1c2ccccc2c(=O)c2c(=O)n(Cc3ccccc3)c(-c3ccccc3F)nc21 returned USP30 block -15.0 and USP28 inh 0.4.
Screening CCCCOc1ccc(C(=O)Nc2nonc2C)cc1 returned USP30 block 0.0 and USP28 inh 9.3.
Screening Cc1nn2c(S(=O)(=O)NCc3ccc(F)cc3)c(C)nc2s1 returned USP30 block -9.3 and USP28 inh -11.2.
O=C(NCc1ccc(F)cc1)c1cn[nH]c1-c1ccc([N+](=O)[O-])cc1 was read as USP30 block 21.5 and USP28 inh 4.0.
`Cc1cccc(NC(=O)Cn2c(-c3cnccn3)nc(C)c(C)c2=O)c1C` gave USP30 block 75.9* and USP28 inh -0.5.
CCc1nnc(-c2ccc(=O)n(CC(=O)Nc3ccc(F)cc3)c2)o1 was read as USP30 block 9.9 and USP28 inh 1.9.
`COc1ccc2c(c1)CC(NS(=O)(=O)c1ccccc1)CO2` (stereo not given) gave USP30 block -17.0 and USP28 inh -3.3.
`O=C(Nc1ccc(Cl)cc1F)c1cc(-c2ccncc2)n[nH]1` gave USP30 block 74.0* and USP28 inh 24.9.
`CC(=O)c1ccc(N2C(=O)N(Cc3cccc([N+](=O)[O-])c3)c3ccccc3S2(=O)=O)cc1` gave USP30 block 52.6* and USP28 inh 17.7.
Cc1cccc(S(=O)(=O)N2CC=C(c3cn(C)c4ncccc34)CC2)c1 was read as USP30 block -10.3 and USP28 inh 3.0.

Assay outcomes deposited in PubChem by Buhrlage Lab, Dana-Farber Cancer Institute and Novartis Institutes for BioMedical Research (Cambridge, Mass).
